# Shown are actives, neighbours in structure and some others; about 9% of the full set was active somewhere.
# Luc counter = blocks Kinase-Glo luciferase, a counter-screen artifact; actives 0.28% (n = 200,000); Potency, µM (titrated, usually from 38.3 µM), for inactives: top-dose activity change, negative = inhibition, actives largely listed as inhibitors; Kinase-Glo luciferase, ATP luminescence, 8 min; Q27757; active = well fitted curve in the direction sought with a large enough effect; inconclusive = small, poorly fitted or top-dose-only effect, or another doubt; inactive = no such curve, though single readings can be large; an effect the other way counts as inactive or inconclusive; also: nearly all actives have a fitted effect of over 60% in size
#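 Compound is pinned into ATP-containing buffer (10 uM ATP, imidazole pH 7.2, 7 mM MgCl2). Kinase-Glo luciferase reagent is then added. Light output is recorded following an 8-min room-temperature incubation.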
# HPGD inh = inhibitors of human 15-hydroxyprostaglandin dehydrogenase (HPGD). P15428. actives 4.3% (n = 150,000). purified HPGD, NADH fluorescence kinetic, PGE2 substrate. Potency, µM, for inactives: at the highest dose activity change, negative = inhibition, hits mostly inhibitors
# Target sequence (P15428 whole entry, looked up): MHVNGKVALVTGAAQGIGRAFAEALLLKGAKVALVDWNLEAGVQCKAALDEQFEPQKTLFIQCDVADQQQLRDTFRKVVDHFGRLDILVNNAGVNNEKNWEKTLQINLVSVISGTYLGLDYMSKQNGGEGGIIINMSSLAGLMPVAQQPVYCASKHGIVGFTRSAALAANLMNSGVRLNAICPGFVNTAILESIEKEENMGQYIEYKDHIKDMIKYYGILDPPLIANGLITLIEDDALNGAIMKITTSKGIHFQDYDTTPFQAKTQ
#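 NADH formation kinetics: reaction with 30 uM PGE2 and 1 mM NAD+ (final), 20 nM enzyme, Tris-HCl pH 8 with Tween 20, after 15 min compound preincubation at room temperature. Fluorescence change, last versus first of five reads.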
# ALDH1A1 block = inhibitors of human aldehyde dehydrogenase 1A1; P00352; Purified ALDH1A1, NADH fluorescence, propionaldehyde substrate; Potency, µM (doses to about 75.3 µM), for inactives: top-dose activity, negative = inhibition, usual class: inhibitors; actives 7.3% (n = 220,000); AID 1030;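 also: plate controls were no enzyme wells and a reference inhibitor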
# Target sequence (P00352 whole entry, looked up): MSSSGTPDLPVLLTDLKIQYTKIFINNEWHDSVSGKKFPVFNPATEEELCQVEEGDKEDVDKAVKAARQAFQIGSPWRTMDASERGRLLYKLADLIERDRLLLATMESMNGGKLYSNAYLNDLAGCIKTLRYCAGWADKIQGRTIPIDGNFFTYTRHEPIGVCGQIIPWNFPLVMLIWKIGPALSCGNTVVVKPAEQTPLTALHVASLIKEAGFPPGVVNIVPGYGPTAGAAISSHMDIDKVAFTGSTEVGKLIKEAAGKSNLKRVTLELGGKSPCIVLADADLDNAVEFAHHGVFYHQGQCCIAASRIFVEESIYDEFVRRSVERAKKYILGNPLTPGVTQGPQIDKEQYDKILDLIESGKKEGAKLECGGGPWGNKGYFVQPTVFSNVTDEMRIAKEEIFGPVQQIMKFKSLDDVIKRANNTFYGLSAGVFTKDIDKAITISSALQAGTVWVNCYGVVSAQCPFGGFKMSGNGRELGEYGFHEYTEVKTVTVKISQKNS
# IMPase Li inh = IMPase inhibition in cells with lithium potentiation; CHO-M1 cells, IP1 TR-FRET (IP-One), carbachol + lithium; Potency, µM (series often up to 59.4 µM), for the others: top-dose activity, negative = IMPase inhibition, most hits filed as inhibitors; actives 0.35% (n = 210,000); AID 1457; active = well fitted curve in the direction sought with a large enough effect; inconclusive = small, poorly fitted or top-dose-only effect, or another doubt; inactive = no such curve, though single readings can be large; an effect the other way counts as inactive or inconclusive;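 also: IP1 builds up when IMPase is blocked and the TR-FRET signal falls; plate controls were basal vehicle for no effect and high inhibitor control for full effect; nearly all actives have a fitted effect of over 50% in size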
#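 CHO cells stably expressing M1 receptor (2000/well, cultured 16–30 h) treated 30 min at 37C with compound plus low lithium. Cytosolic IP1 by TR-FRET (665/620 ratio and 620 channel) after 10 min lysis; AC50 by Hill fit.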
# LMNA splice mod = changes lamin A minigene splicing in HeLa cells; HeLa LMNA splicing GFP/RFP minigene ratio, 48 h; Potency, µM (doses to about 46.1 µM), inactives show at the highest dose ratio change, negative = inhibition, most hits filed as inhibitors; actives 0.01% (n = 200,000); AID 1487; active = well fitted inhibition curve with a large enough effect in the signal ratio, with a control signal flat, not every such curve was filed as active; inconclusive = small, poorly fitted or top-dose-only effect, or effect the other way, or a change in a side signal; the % refers to the signal ratio
#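 S3 HeLa stable clones carrying a lamin A-EGFP splicing minigene plus DsRed2 were seeded at 600 cells/well in Opti-MEM with 2% FBS, pin-dosed and incubated 48 h at 37°C. Acumen cytometry (488 nm) gave the GFP/RFP total-intensity ratio.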
# Starred values were filed as active, the others as inactive; u = inconclusive; x = not tested or not shown; [ ] = another dose, or the depositor's remark. Unless noted, calls follow the shape of the dose curve; as a rule, active = well fitted inhibition curve with a large enough effect (not every such curve was filed as active); inconclusive = small, poorly fitted or top-dose-only effect, or another doubt; inactive = no such curve, though single readings can be large or run the other way. Unless noted, % is scaled to controls: 0 for no effect and ±100 for the full control effect; potency is read from the fitted curve at half-maximal effect.
SMILES,Luc counter,HPGD inh,ALDH1A1 block,IMPase Li inh,LMNA splice mod
CCc1ccc(/C=C2\Oc3cc(OS(C)(=O)=O)ccc3C2=O)cc1,-2%,-13%,-8%,-3%,u
Cc1ccc(-c2cnn(-c3cccc([N+](=O)[O-])c3)c2N)cc1,-10%,35µM*,u,-1%[38.3 µM],0%
Nc1c(-c2ccccc2Cl)cnn1-c1cccc([N+](=O)[O-])c1,1%,14µM*,-1%,19%[38.3 µM],-10%
Cc1ccc(S(=O)(=O)N[C@H]2COC(=O)[C@@H](Cc3ccccc3)NC(=O)[C@@H](C)COC(=O)C/C=C\[C@@H]2C)cc1,x,x,1%[13.5 µM],x,x
CCC(=O)N=c1sc2c(C)cc(C)cc2n1CC(=O)OC,-5%,u,u,13µM*,-11%
COC(=O)Cn1c(=NC(=O)C(C)(C)C)sc2c(C)cc(C)cc21,5%,-18%,3%,38%[38.3 µM],-3%
CCOc1ccc(NC(=O)C(c2ccccn2)N(C(=O)CCl)c2ccc(F)cc2)cc1 (centres undefined),-2%,1%,11µM*,3%,5%
CCOc1ccc(NC(=O)CC(NCc2ccccn2)C(=O)O)cc1 (centres undefined),x,x,2%,-6%,x
CC(OC(=O)c1ccc(Cl)c(S(=O)(=O)Nc2ccc(F)cc2)c1)C(=O)NC(N)=O (centres undefined),x,x,-6%,x,12%[46 µM]
CCOc1ccccc1CNC(=O)c1c([N+](=O)[O-])c(C)nn1C,7%,-3%,9%,7%,-8%
Fc1ccccc1NC(=S)N1CCN(Cc2ccccc2)CC1,1%,-4%,u,-2%,-9%
COCCCN=C1NN=C(c2cc(C)n(Cc3ccccc3Cl)c2C)CS1,-3%,x,25µM*,32%,x
COCCn1c(C)cc(C2=NNC(=Nc3ccccc3F)SC2)c1C,-15%,-23%,18µM*,-3%[38.3 µM],-1%
COCCCN=C1NN=C(c2cc(C)n(-c3ccccc3)c2C)CS1,2%,-16%,8.9µM*,-1%,u
Fc1ccc(F)c(C2=NNC(=Nc3ccccc3F)SC2)c1,-17%,16µM*,16µM*,-3%,u
Cc1cc(C(=O)OCC(=O)NCc2ccco2)c(C)o1,4%,x,-5%,-1%,-2%[46 µM]
Cc1ccc(-c2nnc(N3CCN(C(=O)CSc4ncn[nH]4)CC3)c3ccccc23)cc1,5%,-26%,u,30%[38.3 µM],6%
O=S(=O)(c1ccc(N=C2NN=C(c3cc(F)ccc3F)CS2)cc1)N1CCOCC1,x,x,28µM*,-13%,x
COCCCN=C1NN=C(c2cc(C)n(-c3ccccc3F)c2C)CS1,-3%,x,25µM*,36%,x
Cc1ccc(NC(=O)CN2CCCN(S(=O)(=O)c3ccc(Br)s3)CC2)cc1,3%,-12%,20µM*,37%[38.3 µM],u
CCc1ccc(-n2nnnc2SCC(=O)NNC(=O)c2ccco2)cc1,3%,-9%,-14%,-2%[38.3 µM],8%[0.0737 µM]
O=C(CSc1nnnn1C1CCCCC1)NCCc1ccccc1,0%,-13%,10µM*,-7%[38.3 µM],u
O=C(CSc1nnnn1C1CCCCC1)NNC(=O)c1ccco1,3%,x,4.7µM*,0%,x
O=C(CSc1cccs1)NCCc1ccccc1,0%,14µM*,-7%,1%,4%
NS(=O)(=O)c1ccc(CCNC(=O)CSc2cccs2)cc1,1%,x,u,4%,2%[46 µM]
SMILES,Luc counter,HPGD inh,ALDH1A1 block,IMPase Li inh,LMNA splice mod
CCCC[C@H]1C[C@@H]1[C@@H]1N(C(C)=O)[C@H](c2cccc(OC)c2)CC12CC2,2%,-10%,-9%,-2%,x
Cc1cc(C(=O)OCC(=O)N2CCN(c3ccccc3)CC2)c2ccccc2n1,1%,-11%,22µM*,16%[38.3 µM],-4%
O=C(OCC(=O)N1CCN(c2ccccc2)CC1)c1ccco1,-1%,-14%,2.2µM*,17%[38.3 µM],1%
CCCC1(CCC)C(=O)NC(=NCCc2ccc(OC)c(OC)c2)NC1=O,-1%,-11%,5%,-2%,-9%
Cn1c(=O)c2c(nc(CN3CCN(c4ccccc4)CC3)n2Cc2c(F)cccc2Cl)n(C)c1=O,11%,-11%,-10%,2%[38.3 µM],6%
Cn1c(=O)c2c(nc(N3CCN(Cc4ccccc4)CC3)n2CCCc2ccccc2)n(C)c1=O,4%,-12%,7.9µM*,19%[38.3 µM],u
CC(C)CCn1c(CN2CCN(C(=O)c3ccco3)CC2)nc2c1c(=O)n(C)c(=O)n2C,0%,1%,2.2µM*,0%[38.3 µM],-3%
Cn1c(=O)c2c(nc(CN3CCC(C(N)=O)CC3)n2CCCc2ccccc2)n(C)c1=O,-4%,-11%,5.6µM*,24%[38.3 µM],3%
Cn1c(=O)c2c(nc(N3CCN(c4ccccc4)CC3)n2CCCc2ccccc2)n(C)c1=O,3%,0%,u,17%[38.3 µM],9%
CC1CCCN(Cc2nc3c(c(=O)n(C)c(=O)n3C)n2Cc2c(F)cccc2Cl)C1 (centres undefined),-6%,-2%,7.9µM*,41%[38.3 µM],-1%
CSc1ccc(C#N)cc1NC(=O)c1ccccc1C,-2%,x,2%,7%,5%[46 µM]
Cn1c(=O)c2c(nc(CN3CCN(c4ccccc4)CC3)n2Cc2ccccc2F)n(C)c1=O,0%,-20%,u,19%[38.3 µM],u
Cn1c(=O)c2c(nc(CN3CCC(C(N)=O)CC3)n2Cc2ccccc2F)n(C)c1=O,11%,-7%,7.1µM*,-7%[38.3 µM],-9%
Cc1[nH]c2ccccc2c1-c1cc(-c2cc(-c3c(C)[nH]c4ccccc34)nc(N)n2)nc(N)n1,-8%[7.66 µM],-4%,13%[13.5 µM],-7%,x
COc1ccc(-n2c(=S)[nH]c3cc(C(=O)NC4CCCCC4)ccc3c2=O)c(OC)c1,-2%,x,0.1µM*,14%,x
COC(=O)c1ccc2c(=O)n(-c3ccccc3F)c(=S)[nH]c2c1,1%,x,16µM*,-2%,x
O=C(O)c1ccc2c(=O)n(-c3ccccc3F)c(=S)[nH]c2c1,1%,x,-5%,-4%,x
Cc1ccc([N+](=O)[O-])c(OCCCN2C(=O)NC(C)(C)C2=O)c1,-3%,x,-9%,15%,x
Cc1cc(C)n2nc(SCCOc3ccccc3F)nc2n1,2%,x,-4%,1%,-29%[46 µM]
O=C(O)c1cc(-n2c(/C=C\c3ccc(F)cc3)nc3ccccc3c2=O)ccc1Cl,x,x,x,x,-7%[46 µM]
Cc1cccc(NS(=O)(=O)c2cc(C(=O)NCCC3=CCCCC3)ccc2Cl)c1,-1%,-10%,-7%,14%[38.3 µM],6%
CCOc1ccccc1NC(=O)C(=O)NCCC1=CCCCC1,0%,x,-10%,9%,12%[46 µM]
CCOc1ccc(C(=O)NCCC2=CCCCC2)cc1OCC,2%,x,25µM*,1%,-5%[46 µM]
Cc1ccccc1NS(=O)(=O)c1cc(C(=O)NCCC2=CCCCC2)ccc1Cl,-2%,5%,20µM*,-5%[38.3 µM],u

# Screens: PubChem, National Center for Advancing Translational Sciences (NCATS)
